# Reference: PMC12864922, “TDP-43 directly inhibits mRNA accumulation in neurites through modulation of mRNA stability”
# Over roughly 9,900 sequences, “r (bound/input frequency ratio)” has its median near 0.7; the highest 2% begin near 6.5. This excerpt belongs to a sample that is enriched for the highest values.
# B1: ENSMUSG00000090935.612|Synj2bp (ssRNA)
# RNA: GGGAGUUCUACAGUCCGACGAUCGCUUCGAUAUCCGCAUGCUAUUUUCUGUGUGGGUGAUUUCAUUUAAUUAAUUGGACAGUCUAGCCACAGGCAACAAAUAGAAAUAGUAUUUGUAAUUAUAGUCUAUGCCAGGGACUGUCUUAAACUGAUUAGUAACACUAUGACUUACCCUGAGAUCUAAGUAUUGCUAUAAAGAGACUGAAGAGGAGAGAAUAAAGUAUUUUCCUAGGACUACAUAGUUGGUAAAAGAGAAUCAUGAUUUAAACUCUGGACUAUGGAUGGCAGUAUCAGUAAUAUUCCCCUCUUGCGGUCGCACUAGUGUGGAAUUCUCGGGUGUCAAGG
# B2: ENSMUSG00000061578.450|Ksr2 (ssRNA)
# RNA: GGGAGUUCUACAGUCCGACGAUCGCUUCGAUAUCCGCAUGCUACUUCUAACCUUGUACUGGGACAUCAUCUAUGUCCCCAUCCCCAGAGCUGAAUUAGAGACACCAAGUAGCCUCUUGGGUUGUUUUGUGGGGUGUUCCCCUUGCUGGUCAAAGGAGUGGAAAGCCACCUUGCUGUAAAUGCUCUUGUUUUCUGUAGCAAUCUUGAACUCUUUUUUUUUUUUGUUCGUUUGUUUGUUUGUUUGUUUGUUUGUUUUUUCAAGACAGGGUUUUUCUGUAUAGCCCUGGCUGUCCUGGAACUCAUUCUCUUGCGGUCGCACUAGUGUGGAAUUCUCGGGUGUCAAGG
# B3: ENSMUSG00000043670.112|Diras1 (ssRNA)
# RNA: GGGAGUUCUACAGUCCGACGAUCGCUUCGAUAUCCGCAUGCUACCGUGACCUCUGACCUGUGGCCUUCCCUGGGUCCAGAACACCCCUGUCCUCUCCUGUCUGCACACCAGGGUGGAUGGGCCCGAGGGCUGGGCCUCAGGCACCAGGCAAUAAACACAGGGCCUGCAGCAAUGCCCUGGCCACCCCGAGUACCACCUCUGGAAUAGCAGACGCCCACAGCACAAGCCCAGGACUGUCCCUUCAGGGGAGGCACACUGGAACCCUGAACUUGGAGUGUGGAGUGGCUGCCUGGACACUGCCCACUCUUGCGGUCGCACUAGUGUGGAAUUCUCGGGUGUCAAGG
# B4: ENSMUSG00000090935.544|Synj2bp (ssRNA)
# RNA: GGGAGUUCUACAGUCCGACGAUCGCUUCGAUAUCCGCAUGCUAUUGUUGAUCUAAAUAAAAAAUAUCAUUGGUAGAAGUUUUACUUUGGUUGAUAAGGAUUCUGAUAACAUUUGGGUCUCCUUAGGAAAGAAACACUUAACUAAAACAUUUAAGUUUUAGGCAAAUACUGUAAUAUUUCACUCUUAGUUAUAUGAAAACUAAAUGAGAUGUUGAGAAUCUAUAUAGAUUAUUCAAAUUUUAUGUUUCUUAUAGACUGACUCAAAUAUUCCUACCACCUUAAAAUUAUAUAUGAUGCACCUACCCUCUUGCGGUCGCACUAGUGUGGAAUUCUCGGGUGUCAAGG
# B5: ENSMUSG00000029028.198|Lrrc47 (ssRNA)
# RNA: GGGAGUUCUACAGUCCGACGAUCGCUUCGAUAUCCGCAUGCUAUGUGUACGCAUCUGUACCAGCACACAGCUGCCAUCCCUCGAGCCACAGUGCCUGGUCCUAAGGACCCAGCAGCUGCACAGAGGACUUGGUGGCCCCGUGCCUUGCCAUCUGGCUGAGAAGAGAACCAGACCCUCAGCCUUCCCCCUCGACACCUUCUCGUUGGUGACCUCUGACCUUAAAGGACCAUUUCUACCUUCUGUAAAAGAACACCUGUUUGGGGUUGCGUGCGGCUUUCAUCCUAAGGCCGUGCGAGAGCCGUUCUCUUGCGGUCGCACUAGUGUGGAAUUCUCGGGUGUCAAGG
# B6: ENSMUSG00000029636.117|Wasf3 (ssRNA)
# RNA: GGGAGUUCUACAGUCCGACGAUCGCUUCGAUAUCCGCAUGCUAGGAGCCCUGUGGGUACUCAUGUGGAAAGUGCCCACUGACUUUGGCAGAUGGAGUUCACUUUCAUGGCUAGCCCUGAUAGCGUUGGGCACCAGUUAGCCAGGCCAUGUUCAAGCUGCCUAGAGUCUGCAGAGCUUGCAUGGCAGAGCGGCCGCAUCUGGUUCCCUCCUACUCCACCCAGUGGAAAAGAGACCUCCACGUUUUAUUUUCUGGGAUCCCUGCUCCUCUGUUCACCAGGGAGUGAGCACAGGUCAGCACCUCACCUCUUGCGGUCGCACUAGUGUGGAAUUCUCGGGUGUCAAGG
# B7: ENSMUSG00000042529.497|Kcnj12 (ssRNA)
# RNA: GGGAGUUCUACAGUCCGACGAUCGCUUCGAUAUCCGCAUGCUAGGGCCCCUGCAGCUGGACCAUGUACAGGGCUCCCUGGGGCUUGUCCUCAGGGGCAGAGAAGGACAUGGUGGCAGCAGCACUGAGAACAGGAGCAUGGCCUCUCUCAGACCCCAGGGCAGUCAUUCAGUCUUUUCCAUGGACACUCCCCACCGCUCCACAUACUGCCUCCGCCUCAUUCUUGGGCUCUUCCUGCCUUGCUGUCUUUCCUUCCACACAGAAGCACCAAGCAUCAUCCAUUCCCAUAGGCAAGCCCAGGGCACCUCUUGCGGUCGCACUAGUGUGGAAUUCUCGGGUGUCAAGG
# B8: ENSMUSG00000058297.521|Spock2 (ssRNA)
# RNA: GGGAGUUCUACAGUCCGACGAUCGCUUCGAUAUCCGCAUGCUAGACCACGUGUGAUGGGUGGGCACAGGUCUGCCUUGCUCCAGCCCCCUCCCUUGGUUUCUGUUGGUACCCAUUUGGCUUUUAUCUGCUUUCUGCUUCACCACUAAGUGCGUAGGUGGGGUCUUUUGAUAUCGGCUCCCCAAAGCCCAAGCCCACAGCCCUAGGAGAGAACCAGGGGCCCAUCUUUGACACCUGGGCCAUCACGAGCCCUCCCGCCUGCAGUUGUCCUAGGGAAAGACCUGGGGGUGCAAAAGGAGAUUCAACUCUUGCGGUCGCACUAGUGUGGAAUUCUCGGGUGUCAAGG
# Target: TDP-43 (Homo sapiens, UniProt Q13148 1-414)
# Sequence (Q13148 whole entry): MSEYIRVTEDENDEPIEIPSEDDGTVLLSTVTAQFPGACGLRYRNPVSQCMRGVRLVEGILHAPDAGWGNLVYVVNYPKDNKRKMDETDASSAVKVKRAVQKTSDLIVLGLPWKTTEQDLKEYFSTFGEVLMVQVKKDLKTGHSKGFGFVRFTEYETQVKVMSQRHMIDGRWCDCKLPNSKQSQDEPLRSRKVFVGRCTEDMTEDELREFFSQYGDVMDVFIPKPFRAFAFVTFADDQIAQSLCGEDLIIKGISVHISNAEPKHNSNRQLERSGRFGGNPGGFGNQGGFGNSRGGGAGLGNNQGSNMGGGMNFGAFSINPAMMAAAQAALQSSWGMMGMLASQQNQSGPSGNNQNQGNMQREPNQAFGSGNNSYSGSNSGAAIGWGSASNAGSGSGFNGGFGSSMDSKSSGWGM
# Assay: RNA Bind-n-Seq with designed 260-mer pool; 25 mM Tris-HCl, 150 mM KCl, 3 mM MgCl2, BSA (printed 500 mg/mL), 20 units/mL SUPERase IN; pH not stated; 500 nM RNA pool, 1 h, 4 C; TDP-43 5, 50, 500 nM; high values mean tight binding
# Settings: protein: recombinant; tags: SBP (GST cleaved off with PreScission; pGEX-GST-SBP)
# How it was run: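 Streptavidin beads captured recombinant SBP-tagged TDP-43 at 5, 50 or 500 nM, and the beads were incubated for 1 h at 4 °C with 500 nM of an in vitro-transcribed pool of 260-nt 3′ UTR oligos in 25 mM Tris-HCl, 150 mM KCl, 3 mM MgCl2, BSA and SUPERase IN. After washing, bound RNA was eluted with biotin, reverse transcribed, PCR-amplified and sequenced. Binding is reported as R, the mapped-read-normalized abundance of each oligo in the bound sample divided by its abundance in the input. Two independent protein batches served as duplicates.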
row,Binder,binding signal
1,B1,0.0897 R (bound/input frequency ratio)
2,B2,2.73 R (bound/input frequency ratio)
3,B3,0.898 R (bound/input frequency ratio)
4,B4,0.0172 R (bound/input frequency ratio)
5,B5,0.346 R (bound/input frequency ratio)
6,B6,0.346 R (bound/input frequency ratio)
7,B7,0.929 R (bound/input frequency ratio)
8,B8,0.432 R (bound/input frequency ratio)
